HT1080 IDH1KD tx: qHTS for induction of synthetic lethality in tumor cells producing 2HG: qHTS for the HT-1080-IDH1KD cell line | HT-1080 IDH1 knockdown viability, ATP luminescence, 48 h | Potency, µM (series often up to 46.1 µM), actives largely listed as cytotoxic | 360,000 tested, 2% active | AID 686971, 2013
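Cytotoxicity counter-line: IDH1KD HT-1080, 48 h, CellTiter-Glo. Curves classed by r2, magnitude and activity.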
HT1080-NT tox: qHTS for induction of synthetic lethality in tumor cells producing 2HG: qHTS for the HT-1080-NT fibrosarcoma cell line. 360,000 tested, 1.6% active. HT-1080-NT fibrosarcoma viability, CellTiter-Glo ATP luminescence, 48 h. Potency, µM (highest dose often 46.1 µM), hits mostly cytotoxic;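 note: NT is the 2HG producing partner of a matched IDH1 knockdown line; nearly all actives have a fitted effect of over 55% in size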
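Read-out is CellTiter-Glo luminescence after 10 minutes at room temperature, following 48 hours' compound treatment of HT-1080-NT cells (750 cells/well, RPMI, 5% FBS, 37 degrees C).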
TDP1 cell noCPT: qHTS for Inhibitors of human tyrosyl-DNA phosphodiesterase 1 (TDP1): qHTS in cells in absence of CPT; DT40 Tdp1-/- hTDP1 cells, no CPT, ATP luminescence, 48 h; Potency, µM (top dose mostly 46.2 µM), actives largely listed as inhibitors; 420,000 tested, 15% active; note: nearly all actives have a fitted effect of over 55% in size
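Stably hTDP1-transfected Tdp1-null chicken DT40 cells were treated with library compounds minus camptothecin and grown for at least 48 hr at 37 °C, after which cellular ATP was quantified by luminescence.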
KB-3-1 tox: qHTS assay for MDR1-selective chemotherapeutics: Primary screen using the parental adenocarcinoma cell KB-3-1; KB-3-1 viability, CellTiter-Glo ATP luminescence, 72 h; Potency, µM (highest dose often 46.1 µM), hits mostly cytotoxic; 400,000 tested, 1.4% active; note: nearly all actives have a fitted effect of over 60% in size
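Viability of parental KB-3-1 cells, measured by CellTiter-Glo luminescence, followed a 72 h incubation at 37 °C with pinned compounds in phenol-red-free DMEM containing 10% FBS.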
KB-V1 cytotox: qHTS assay for MDR1-selective chemotherapeutics: Primary screen using the drug-selected MDR subline cells KB-V1. KB-V1 MDR cells viability, CellTiter-Glo, 72 h. AID 1347076, 2019. 400,000 tested, 3.4% active. Potency, µM (titrated, usually from 46.1 µM), hits mostly cytotoxic; note: nearly all actives have a fitted effect of over 60% in size
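qHTS viability screen in drug-selected KB-V1 MDR cells: 72 h compound treatment at 37 degrees C, ATP luminescence end point.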
DT40 TDP1 CPT: qHTS for Inhibitors of human tyrosyl-DNA phosphodiesterase 1 (TDP1): qHTS in cells in presence of CPT; chicken DT40 Tdp1-/-;hTDP1 cells + 20 nM CPT, ATP luminescence, 48 h; Potency, µM (titrated, usually from 46.2 µM), usual class: inhibitors; 420,000 tested, 12% active; AID 686979, 2013; note: nearly all actives have a fitted effect of over 55% in size
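Chicken DT40 Tdp1-/- cells complemented with human TDP1, 400 cells/well, exposed to compounds plus 20 nM camptothecin for at least 48 h at 37 C; viability read as ATP content by CellTiter-Glo luminescence.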
A number is an active result; 0 = inactive; ? = inconclusive; - = not tested or not shown; ! = a repeat was not active; [ ] = remark or other dose. A selection: hits, their analogues and other compounds. The true share with any hit is near 19%. Calls come from the whole dose curve; as a rule, active = well fitted curve in the direction sought with a large enough effect; inconclusive = small, poorly fitted or top-dose-only effect, or another doubt; inactive = no such curve, though single readings can be large; an effect the other way counts as inactive or inconclusive.

SMILES	HT1080 IDH1KD tx	HT1080-NT tox	TDP1 cell noCPT	KB-3-1 tox	KB-V1 cytotox	DT40 TDP1 CPT
Nc1ncnc2c1ncn2[C@@H]1O[C@H](CNCC(O)CO)[C@@H](O)[C@H]1O (stereo partly specified)	0	0	0	0	0	0
C=C(C)COc1ccc(-c2[nH]ncc2-c2ccc(Br)cc2)c(O)c1	23µM	15µM	5.2µM	5.8µM	12µM	4.6µM
CCc1nc2ccc(C(=O)NCc3ccc4c(c3)OCO4)cn2c1N(CC)CCOC	0	0	?	0	0	?
COc1ccc2[nH]cc(CCN3C(=O)CCC3=O)c2c1	0	0	0	0	?	0
COc1ccccc1N1CCN(S(=O)(=O)CCNC(=O)C2CCCCC2)CC1	0	0	0	0	0	?
CCn1c(C)c(CCC(=O)O)c(=O)n2nc(-c3ccccc3OC)cc12	0	0	0	0	0	0
COC(=O)c1ccc(Cn2nnc3c(=O)[nH]c(C4CCCN(S(=O)(=O)c5cccc(Cl)c5)C4)nc32)cc1 (stereo unspecified)	0	0	?	0	0	?
Cc1cccc(C(=O)Nc2ccc3nc(SCC(=O)N4CCc5ccccc54)sc3c2)c1	-	-	4.6µM	0	0	5.8µM
CCc1ccccc1NC(=O)CN1CCN(CC(=O)Nc2cc(C)ccc2OC)CC1	0	0	6.51µM	0	0	?
C#CCOCCOCCOCCNc1nc(N2CCN(C(=O)CCCCCCCCCCNC(=O)[C@H](CCCCN)n3cc(C[C@@H](C)CC)nn3)CC2)nc(N2CCN(C(=O)CCCCCCCCCCNC(=O)[C@@H]([C@H](C)O)n3cc(C)nn3)CC2)n1	?	?	5.17µM	?	9.2µM	4.61µM
COc1cccc(NC(=O)C2CCCN(S(=O)(=O)c3cccc4nsnc34)C2)c1 (stereo unspecified)	0	0	16µM	0	?	?
O=C(CCN1CCN(c2ccccc2F)CC1)Nc1cccc(F)c1	0	0	?	?	0	?
O=[N+]([O-])c1cc(Br)c(Nc2ccccc2)c([N+](=O)[O-])c1	3.26µM	?	0.92µM	?	16.4µM	0.82µM
COc1ccc(CNCc2ccc(C(=O)O)s2)cc1	-	-	0	0	0	0
CCc1ccc(/C=C2\SC(=S)N(CCCC(=O)NCCCN3CCOCC3)C2=O)cc1	?	0	?	0	0	21µM
CC(C)c1ccc(NC(=O)COC(=O)[C@@H]2CCCN2C(=O)c2cccs2)cc1	0	0	0	0	?	0
CCCCCCCCCCCCCC(=O)N[C@H](C)[C@@H](O)c1ccccc1	-	-	0[4.12 µM]	-	-	0[4.12 µM]
CCc1nc2ccc(C(=O)Nc3cccc(NS(C)(=O)=O)c3)cn2c1N(CCC(C)C)CCN(C)C	?	?	18µM	0	0	16µM
O=C(c1cccs1)n1nc(-c2ccccc2)nc1NCc1ccco1	0	0	?	0	0	21µM
O=C(NCCCN1CCCC1)c1[nH]c(C(F)(F)F)nc1-c1ccccc1	0	0	0	0	0	0
O=C(/C=C/c1ccc(O)c(O)c1)O[C@H]1C[C@@](O)(C(=O)O)CC(O)C1O (stereo partly specified)	-	-	0	-	-	0
Cc1cccc(C)c1NC(=O)C(C)NCc1cccs1 (stereo unspecified)	0	0	0	0	0	0
CCCCNC(=O)c1nc(C2CCNCC2)oc1-c1cccc(C(F)(F)F)c1	?	?	?	0	0	?
CC(C)CCNC(=O)C1CC2Cn3c(nc4cc(Cl)c(Cl)cc43)C2N1C (stereo unspecified)	0	0	23µM	0	0	?
CCOC(=O)N(C)c1c(CC)nc2c(OCC(=O)C(C)(C)C)cccn12	0	0	0	0	0	0
CCCC(=O)O[C@]1(C(=O)COC(C)=O)CC[C@H]2[C@@H]3C[C@H](F)C4=CC(=O)C=C[C@]4(C)[C@@]3(F)[C@@H](O)C[C@@]21C	0	?	?	0	0	24µM!
CCOC(=O)C1(CCOc2ccccc2)CCN(Cc2ccc3c(c2)OCCO3)CC1	?	18µM	?	0	0	?
COc1ccc(C(CC(=O)NCc2ccco2)c2ccc(F)cc2)cc1 (stereo unspecified)	0	0	0	0	0	0
CCOC(=O)c1c(C)oc2nc(C)nc(N3CCN(c4ccccc4F)CC3)c12	-	-	7.3µM	0	0	15µM
